Test system: not listed separately
Assay: RPMI8226 myeloma cell viability, profiling panel, resazurin fluorescence, basal, 24 h, PK04 Diversity Set (AID 1180);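 note: RPMI8826 multiple myeloma cell line at 5000 cells per well; test concentration not given here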
Conditions: higher = more signal
Compound `C[N+](C)(C)CCCCCCNC(=O)[C@@H]1C[C@@H]2C(=O)N3CCC[C@H]3C(=O)N2[C@@H]1c1cccc(OCCO)c1` has a z-score of -0.245.
`CN1C(=O)[C@@]2(CCC(=O)OC(C)(C)C)N=C(c3ccc(OCCCO)cc3)O[C@H]2c2ccccc21` showed a z-score of -1.99.
Compound `COCC1=C2[C@@H](CCc3ccccc3)OB(O)C[C@@H]2n2c(=O)n(-c3ccccc3)c(=O)n2C1` has a z-score of 0.0549.
`CCCCC(=C=CC[C@H](O)c1ccccc1OCCO)C[C@H](O)COCc1ccccc1` showed a z-score of -0.276.
Work on `COCCOC(=O)N1C(=O)[C@@]2(c3cc(C#CCNC(N)=O)ccc31)[C@H](c1ccc(O)cc1)N1[C@H](c3ccccc3)[C@H](c3ccccc3)OC(=O)[C@H]1[C@@H]2C(=O)N1CCCCCCC1` yielded a z-score of -0.336.
In the case of `CC(C)NC(=O)[C@@H]1c2ccccc2C(=O)N(CC23CC4CC(CC(C4)C2)C3)[C@H]1c1ccc(CO)cc1`, the z-score is reported as 0.834.
Compound `CCCC[C@@H]1C[C@H]1[C@@H](NS(=O)(=O)c1cccc2cccnc12)c1ccc(-c2ccccc2)cc1` has a z-score of -0.611.
`CC(C)N1CC=CC23O[C@@H]4C=CCCOC(=O)C4[C@H]2C(=O)N(CCCCCCO)[C@@H]3C1=O` (stereo partly specified) gave a z-score of 0.937.
`CC(C)=C1C(=O)C(c2ccccc2)=C2CN3C(=O)N(CCc4ccccc4)C(=O)[C@]3(Cc3ccc(F)cc3)[C@H]21` gave a z-score of -0.942.
With `CO[C@H]1O[C@H](CO)[C@@H](OC(=O)Nc2ccc(C#N)cc2)[C@H](OC(=O)c2cc3ccccc3[nH]2)[C@H]1OC(=O)c1cc2ccccc2[nH]1` the z-score was -1.7.
`[N-]=[N+]=NCc1ccccc1[C@@H]1OC(c2ccc(OCCCO)cc2)=N[C@]1(Cc1ccccc1)C(=O)N1CCOCC1` showed a z-score of -0.425.
Compound `CC(C)c1ccc(NN2C(C(O)c3ccc4c(c3)OCO4)C=CC3C(=O)N(c4ccccc4)C(=O)C32)cc1` (stereo unspecified) has a z-score of -0.191.
With `COCC(=C=CC[C@@H](O)c1ccccc1OCCO)CCO` the z-score was 1.42.
In the case of `CC(C)OC(=O)C=C1C[C@@H](c2ccc(C#N)cc2)O[C@@H](c2ccc(C#N)cc2)O1`, the z-score is reported as -0.312.
With `CC(C)(C)N1CC=CC23O[C@@H]4C=CCCOC(=O)C4[C@H]2C(=O)N(CCCCCO)[C@@H]3C1=O` (stereo partly specified) the z-score was 0.384.

Target: E3 ubiquitin-protein ligase XIAP (Homo sapiens) (UniProt P98170)
Sequence (P98170 whole entry, looked up): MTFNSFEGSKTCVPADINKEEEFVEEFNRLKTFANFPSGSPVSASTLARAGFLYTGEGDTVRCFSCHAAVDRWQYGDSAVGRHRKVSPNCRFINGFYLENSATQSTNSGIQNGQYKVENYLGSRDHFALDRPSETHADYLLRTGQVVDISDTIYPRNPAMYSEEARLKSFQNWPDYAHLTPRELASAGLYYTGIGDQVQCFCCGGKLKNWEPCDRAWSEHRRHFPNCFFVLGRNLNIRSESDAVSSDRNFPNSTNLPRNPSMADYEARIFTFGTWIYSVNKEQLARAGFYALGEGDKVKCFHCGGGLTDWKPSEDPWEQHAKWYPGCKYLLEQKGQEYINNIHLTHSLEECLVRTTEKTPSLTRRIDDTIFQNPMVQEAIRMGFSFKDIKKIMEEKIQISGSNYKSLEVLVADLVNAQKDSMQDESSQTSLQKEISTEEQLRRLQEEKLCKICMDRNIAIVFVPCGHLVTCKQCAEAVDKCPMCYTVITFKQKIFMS
Assay: XIAP binders, primary screen, biophysical, small-molecule microarray, fluorescence 635 nm (AID 1181);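 note: score merges 667 nm emission and signal to noise over triplicate slides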
Conditions: small-molecule microarray binding, higher = more signal
Compound `CN(C)CCCNC(=O)[C@@H]1c2ccccc2C(=O)N(Cc2ccccc2)[C@H]1c1ccc(CO)cc1` has a composite z-score of -0.0926.
Compound `COc1ccc([Si](C)(C)[C@H]2[C@H](CC(=O)N3CCC[C@H]3CO)O[C@@]3(C(=O)N(Cc4cccc(N5C(=O)COc6ccccc65)c4)c4ccccc43)[C@@H]2C)cc1` has a composite z-score of -0.0795.
With `C=CC[C@]1(C(=O)NCc2ccccc2)N=C(c2ccc(OCCCO)cc2)O[C@H]1c1ccccc1` the composite z-score was -0.102.
For `COC(=O)[C@@]1(Cc2ccc(F)cc2)[C@H]2c3cc(C(=O)N(C)C)n(Cc4ccc(OC)c(OC)c4)c3C[C@H]2CN1C(=O)c1ccccc1`, the composite z-score was 0.276.
For `O=C(CS)NCCCCCNC(=O)[C@H]1C[C@H]2C(=O)N3CCC[C@H]3C(=O)N2[C@H]1c1cccc(OCCO)c1`, the composite z-score was 0.0785.
Compound `Cn1cccc1C(O)C1C=CC2C(=O)NC(=O)C2N1Nc1ccccn1` (stereo unspecified) has a composite z-score of 0.203.
`O=C1O[C@@H](c2ccccc2)[C@@H](c2ccccc2)N2[C@@H](c3ccc(OCCO)cc3)[C@]3(C(=O)Nc4ccccc43)[C@@H](C(=O)N3CCN(c4ncccn4)CC3)[C@H]12` showed a composite z-score of -0.227.
`COC(=O)c1c(CC[C@@H](CO)NC(=O)N[C@H](Cc2ccccc2)Cn2cc(-c3ccccc3N)nn2)oc(C(C)=O)c1C(=O)OC` gave a composite z-score of -0.127.
For `COC(=O)[C@@H]1N=C(c2ccc(OCCCO)cc2)O[C@@H]1c1ccccc1N=[N+]=[N-]`, the composite z-score was 0.267.
Work on `CCOC(=O)C1=CC[C@H]2C(=O)N(CC)C(=O)[C@@H]12` yielded a composite z-score of -0.311.
`C=C(/C(=C/C[C@H](OC(C)=O)c1ccc(OCCO)cc1)c1cnc2ccccc2c1)C(C)C` showed a composite z-score of 0.102.
For `N#Cc1ccc(NN2C(C(O)c3cc(C(F)(F)F)cc(C(F)(F)F)c3)C=CC3C(=O)N(c4ccccc4)C(=O)C32)cc1` (stereo unspecified), the composite z-score was 0.0239.
Work on `COCCOC(=O)N1C(=O)[C@@]2(c3cc(C#CCNC(N)=O)ccc31)[C@H](c1ccccc1OCCO)N1[C@H](c3ccccc3)[C@H](c3ccccc3)OC(=O)[C@H]1[C@@H]2C(=O)N1CCN(c2ncccn2)CC1` yielded a composite z-score of -0.152.
`CC(C)[Si]1(C(C)C)O[C@@H](c2ccccc2)c2cc(C3CC3)nc(-c3ccccc3)c21` showed a composite z-score of 0.0785.
In the case of `COc1ccc([Si](C)(C)[C@@H]2[C@@H](CC(=O)N3CCC[C@H]3CO)O[C@]3(C(=O)N(Cc4cccc(N5CCC5=O)c4)c4ccccc43)[C@H]2C)cc1`, the composite z-score is reported as -0.152.
Compound `CN(C)c1ccc(C(O)C2C=CC3C(=O)N(c4ccccc4)C(=O)C3N2Nc2ccccc2F)cc1` (stereo unspecified) has a composite z-score of 0.24.
`CCCCCN1CC=CC23O[C@@H]4C=CCOC(=O)[C@@H]4[C@H]2C(=O)N(CCCCCCO)[C@@H]3C1=O` (stereo partly specified) showed a composite z-score of 0.114.
For `CC(C)(C)OC(=O)CC[C@]1(C(N)=O)COC(c2ccc(OCCCO)cc2)=N1`, the composite z-score was 0.276.
With `CC(C)(C)OC(=O)CC[C@]1(C(=O)NCc2ccccc2)N=C(c2ccc(OCCCO)cc2)O[C@H]1c1ccccc1` the composite z-score was -0.16.
Work on `COc1ccc(CCNC(=O)[C@@H]2c3ccccc3C(=O)N(c3ccc(C)cn3)[C@H]2c2ccc(CO)cc2)cc1` yielded a composite z-score of -0.267.
`CC1CC/C=C\[C@H]2OC34C=CCN(Cn5nnc6ccccc65)C(=O)[C@H]3N(CCO)C(=O)[C@@H]4C2C(=O)O1` (stereo partly specified) gave a composite z-score of 0.235.
Work on `C[N+](C)(C)CCCCCCNC(=O)[C@@H]1C[C@@H]2C(=O)N3CCC[C@H]3C(=O)N2[C@@H]1c1cccc(OCCO)c1` yielded a composite z-score of -0.0655.
Work on `CN1C(=O)[C@@]2(CCC(=O)OC(C)(C)C)N=C(c3ccc(OCCCO)cc3)O[C@H]2c2ccccc21` yielded a composite z-score of 0.169.
In the case of `COCC1=C2[C@@H](CCc3ccccc3)OB(O)C[C@@H]2n2c(=O)n(-c3ccccc3)c(=O)n2C1`, the composite z-score is reported as 0.698.
With `CCCCC(=C=CC[C@H](O)c1ccccc1OCCO)C[C@H](O)COCc1ccccc1` the composite z-score was -0.0062.
In the case of `COCCOC(=O)N1C(=O)[C@@]2(c3cc(C#CCNC(N)=O)ccc31)[C@H](c1ccc(O)cc1)N1[C@H](c3ccccc3)[C@H](c3ccccc3)OC(=O)[C@H]1[C@@H]2C(=O)N1CCCCCCC1`, the composite z-score is reported as -0.212.
For `CC(C)NC(=O)[C@@H]1c2ccccc2C(=O)N(CC23CC4CC(CC(C4)C2)C3)[C@H]1c1ccc(CO)cc1`, the composite z-score was -0.0172.
In the case of `CCCC[C@@H]1C[C@H]1[C@@H](NS(=O)(=O)c1cccc2cccnc12)c1ccc(-c2ccccc2)cc1`, the composite z-score is reported as -0.0559.
`CC(C)N1CC=CC23O[C@@H]4C=CCCOC(=O)C4[C@H]2C(=O)N(CCCCCCO)[C@@H]3C1=O` (stereo partly specified) showed a composite z-score of 0.694.
Compound `CC(C)=C1C(=O)C(c2ccccc2)=C2CN3C(=O)N(CCc4ccccc4)C(=O)[C@]3(Cc3ccc(F)cc3)[C@H]21` has a composite z-score of -0.02.
With `CO[C@H]1O[C@H](CO)[C@@H](OC(=O)Nc2ccc(C#N)cc2)[C@H](OC(=O)c2cc3ccccc3[nH]2)[C@H]1OC(=O)c1cc2ccccc2[nH]1` the composite z-score was -0.0448.
In the case of `[N-]=[N+]=NCc1ccccc1[C@@H]1OC(c2ccc(OCCCO)cc2)=N[C@]1(Cc1ccccc1)C(=O)N1CCOCC1`, the composite z-score is reported as 0.113.
In the case of `CC(C)c1ccc(NN2C(C(O)c3ccc4c(c3)OCO4)C=CC3C(=O)N(c4ccccc4)C(=O)C32)cc1` (stereo unspecified), the composite z-score is reported as 0.0641.
`COCC(=C=CC[C@@H](O)c1ccccc1OCCO)CCO` gave a composite z-score of 0.326.
In the case of `CC(C)OC(=O)C=C1C[C@@H](c2ccc(C#N)cc2)O[C@@H](c2ccc(C#N)cc2)O1`, the composite z-score is reported as -0.0994.
Compound `CC(C)(C)N1CC=CC23O[C@@H]4C=CCCOC(=O)C4[C@H]2C(=O)N(CCCCCO)[C@@H]3C1=O` (stereo partly specified) has a composite z-score of 0.329.

Source: PubChem BioAssay
